# FEN1 inh = human FEN1 inhibition; P39748; Recombinant FEN1 flap cleavage, fluorescence, 15 min; Potency, µM (doses to about 114 µM), for inactives: top-dose activity change, negative = inhibition, usual class: inhibitors; 390,000 tested, 0.35% active; AID 588795; note: % is set by controls: 0 for no effect and ±100 for the full control effect; nearly all actives have a fitted effect of over 65% in size
#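 With each library titrated from low to high concentration, compounds met 10 nM FEN1 for 15 min at room temperature before 50 nM substrate was added; readings at 0 and 15 min fed four-parameter Hill curve fits.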
# Pol iota inh = DNA polymerase iota (human) inhibition. Potency, µM (top dose mostly 115 µM), for inactives: at the top dose activity, negative = inhibition, most hits filed as inhibitors. 390,000 tested, 1% active. Pol iota fluorescent replication assay, 10 min. Q9UNA4
#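 Pol iota at 10 nM preincubated 15 min with compounds at room temperature; reaction started with fluorescent substrate, 50 nM final. Fluorescence read kinetically at 0 and 10 min; buffer-only wells as negative control.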
# POLH inh = blocks human DNA polymerase eta activity; Q9Y253; recombinant Pol eta, fluorescent DNA replication assay; Potency, µM (titrated, usually from 114 µM), for the others: at the highest dose activity change, negative = inhibition, actives largely listed as inhibitors; 390,000 tested, 1.2% active; note: % is set by controls: 0 for no effect and ±100 for the full control effect
#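 Pol eta (10 nM) was preincubated with compounds for 15 min at room temperature, after which fluorescent replication substrate (50 nM final) was added to start the reaction. Fluorescence was read kinetically at 0 and 10 min.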
# Pol beta inh = blocks human DNA polymerase beta activity. 340,000 tested, 1.3% active. Potency, µM (top dose mostly 114 µM), for the others: at the top dose activity change, negative = inhibition, actives largely listed as inhibitors. Pol beta primer extension/strand displacement, fluorescence kinetic. P06746; note: % is set by controls: 0 for no effect and ±100 for the full control effect
#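 Pol beta (10 nM) was preincubated with compound for 15 min at room temperature. The reaction was then started with 50 nM substrate and read immediately and after a further 10 min at room temperature.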
# WRN inhibitor = inhibitors of human WRN helicase; Q14191; Potency, µM (doses to about 114 µM), without a hit: at the top dose activity change, negative = inhibition, most hits filed as inhibitors; 360,000 tested, 0.46% active; WRN helicase unwinding, fluorescent forked duplex, kinetic; AID 651768; note: % is set by controls: 0 for no effect and ±100 for the full control effect; nearly all actives have a fitted effect of over 55% in size
#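 Kinetic fluorescence helicase assay: unwinding of a quenched forked DNA duplex (100 nM final) with 2 mM ATP final raises red fluorescence (525/598 nm). Compounds sat 15 min at room temperature with 20 nM WRN beforehand.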
# Pol kappa inh = inhibitors of human DNA polymerase kappa; Q9UBT6; purified Pol kappa, fluorescent DNA synthesis assay, 10 min; Potency, µM (highest dose often 107 µM), inactives show top-dose activity, negative = inhibition, most hits filed as inhibitors; 400,000 tested, 0.53% active; note: % is set by controls: 0 for no effect and ±100 for the full control effect
# Target sequence (Q9UBT6 whole entry, looked up): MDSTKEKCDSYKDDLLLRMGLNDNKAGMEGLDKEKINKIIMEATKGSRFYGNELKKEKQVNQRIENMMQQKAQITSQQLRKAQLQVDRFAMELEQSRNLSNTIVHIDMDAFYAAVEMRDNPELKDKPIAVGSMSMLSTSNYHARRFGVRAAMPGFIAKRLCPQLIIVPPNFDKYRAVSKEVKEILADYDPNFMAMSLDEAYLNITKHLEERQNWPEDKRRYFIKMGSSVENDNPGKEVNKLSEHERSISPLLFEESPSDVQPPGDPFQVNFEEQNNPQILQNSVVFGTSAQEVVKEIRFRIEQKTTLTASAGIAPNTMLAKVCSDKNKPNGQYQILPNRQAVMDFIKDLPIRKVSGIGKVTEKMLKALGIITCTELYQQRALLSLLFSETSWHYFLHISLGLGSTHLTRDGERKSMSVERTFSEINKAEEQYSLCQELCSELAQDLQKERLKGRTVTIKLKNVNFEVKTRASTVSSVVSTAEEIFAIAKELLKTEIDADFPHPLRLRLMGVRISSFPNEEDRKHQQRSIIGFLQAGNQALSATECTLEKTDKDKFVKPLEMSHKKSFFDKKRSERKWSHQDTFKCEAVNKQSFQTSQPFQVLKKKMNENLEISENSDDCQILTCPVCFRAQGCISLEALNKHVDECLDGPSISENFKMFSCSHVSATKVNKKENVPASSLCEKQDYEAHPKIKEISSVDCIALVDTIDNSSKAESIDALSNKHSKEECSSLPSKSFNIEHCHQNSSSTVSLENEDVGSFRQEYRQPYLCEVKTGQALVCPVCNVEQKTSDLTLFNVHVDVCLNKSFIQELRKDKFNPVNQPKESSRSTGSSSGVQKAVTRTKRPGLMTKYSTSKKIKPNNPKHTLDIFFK
#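 Inhibition of 10 nM Pol kappa is measured by a fluorescent read-out at 0 and 10 min following addition of 50 nM substrate (final), with a 15-min room-temperature compound preincubation.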
# * = called active by the depositor; ? = inconclusive; . = not tested or not shown; ! = not active in a repeat; [ ] = dose if it differs, or a comment. Most compounds without a hit are left out; they make up all but 2.4% or so of the library. Calls come from the whole dose curve; as a rule, active = well fitted curve in the direction sought with a large enough effect; inconclusive = small, poorly fitted or top-dose-only effect, or another doubt; inactive = no such curve, though single readings can be large; an effect the other way counts as inactive or inconclusive. Potency is the fitted concentration of half-maximal effect.
SMILES,FEN1 inh,Pol iota inh,POLH inh,Pol beta inh,WRN inhibitor,Pol kappa inh
Oc1cc(O)c2c(c1)OC(c1cc(O)c(O)c(O)c1)C(O)C2 (stereo not given),.,.,.,.,.,4µM*
O=C1NC(=S)N(c2ccccc2F)C(=O)/C1=C\c1cccs1,-6%,?,-3%,5%,50µM*,-10%
C[C@H](N)C(=O)N[C@@H](C)C(=O)N[C@@H](Cc1ccccc1)C(=O)CCl,.,.,.,.,.,0%[19.4 µM]
Cc1c2ccncc2c(C)c2c1[nH]c1ccccc12,12µM*,14µM*!,?,4µM*,-13%,?
CN(CC(=O)O)C(=O)[C@H](Cc1ccccc1)NC(=O)[C@@H](CCCN=C(N)N)NC(=O)[C@@H](N)Cc1ccc(O)cc1,.,.,.,.,.,14%[60.1 µM]
Cc1cccc(C(=O)Nc2ccc(C(=O)OCc3cc(=O)n4nc(C5CC5)sc4n3)cc2)c1,-4%,-6%,?,-6%,.,-3%[60.1 µM]
CCOc1ccc(N2C(=O)/C(=C\c3cccs3)C(=O)NC2=S)cc1,?,18µM*,-15%,?,40µM*,-9%
N#Cc1ncc(Br)cn1,18%,31%,.,.,.,7%
CON(C)C(=O)Nc1ccc(Br)c(Cl)c1,.,.,.,.,.,16%[60.1 µM]
CCN(CC)C(=O)N[C@H]1C=C2c3cccc4[nH]cc(c34)C[C@@H]2N(C)C1,.,.,.,.,.,-16%[12 µM]
Cc1cc(C=C2C(=O)NC(=S)NC2=O)c(C)n1-c1ccc2c(c1)OCO2,-20%,20µM*,20µM*,89µM*,?,79µM*
Cc1ccc(-n2c(O)c(C=NCc3ccco3)c(=O)[nH]c2=S)cc1C,-10%,20µM*,?,?,?,40µM*
O=C(CN1CCOCC1)c1ccc2ccccc2c1,-5%,9%,.,.,.,-2%
CN1CCc2cc3c(c4c2C1Cc1ccccc1-4)OCO3 (stereo not given),?,?,3%,16µM*,-1%[11.6 µM],-2%
C/C1=C/C(=O)O[C@@H]2C[C@@H](CC[C@H](C)/C=C\CC1)O[C@@](O)(C1CSC(=O)N1)C2 (stereo not given in full),.,.,.,.,.,11%[60.1 µM]
COC1=C(C)C(=O)c2c(c(COC(N)=O)c3n2C[C@@H]2[C@@H]3N2C)C1=O (stereo not given in full),-24%,56µM*,.,.,.,?
CCCN(CCC)[C@@H]1CCc2c(OC)cccc2[C@@H]1C,.,.,.,.,.,4%[19.4 µM]
COc1ccc(/C=C2/C(=O)NC(=O)N(c3ccc(C)c(C)c3)C2=O)cc1CN1C(=O)c2ccccc2C1=O,-11%,142%,-8%,-14%,40µM*,-12%
Cc1ccc(C2NC(=S)NC(c3ccc(C)cc3)C23C(=O)NC(=O)NC3=O)cc1 (stereo not given),5%,8%,-10%,32%,9%,-7%
COc1ccc(C[C@@H]2NC[C@H](O)[C@@H]2OC(C)=O)cc1,.,.,.,.,.,-5%[12 µM]
CC(=O)Nc1cc([As](=O)(O)O)ccc1O,-1%,?,-13%,-4%,2%,-15%
O=C1NC(=O)N(c2ccccc2)C(=O)/C1=C\c1ccc([N+](=O)[O-])o1,.,.,.,7.9µM*,.,.
C=C(C)[C@@]12OC3(c4ccccc4)O[C@@H]1[C@@H]1[C@@H]4O[C@]4(CO)[C@@H](O)[C@]4(O)C(=O)C(C)=C[C@H]4[C@@]1(O3)[C@H](C)[C@H]2OC(=O)/C=C/C=C/c1ccccc1,.,.,.,.,.,-9%[60.1 µM]
CCOc1ccc(N2C(=O)/C(=C/c3ccco3)C(=O)NC2=S)cc1,?,-96%,-101%,13µM*,11µM*,1.6µM*
COc1cc2c(cc1OC)[C@@H]1C(=O)c3ccc(OC)c(CC=C(C)C)c3OC1CO2 (stereo not given in full),.,.,.,.,.,-17%[60.1 µM]
SMILES,FEN1 inh,Pol iota inh,POLH inh,Pol beta inh,WRN inhibitor,Pol kappa inh
N.N.N.N.N.N.N.N.N.N.N.N.N.N.O.O.[Cl-].[Cl-].[Cl-].[Cl-].[Cl-].[Cl-].[Ru].[Ru].[Ru],.,8.9µM*,25µM*,5.6µM*,.,.
COc1ccc(-n2c(O)c(/C=C3\C=Nc4ccc(Br)cc43)c(=O)[nH]c2=O)cc1,-34%,7.9µM*,-16%,-13%,-6%[57.1 µM],-5%
O=c1[nH]c(=O)n(Cc2ccco2)c(O)c1C=NCCN1CCOCC1,3%,?,10µM*,8%,-20%,-24%
C=CCn1c(O)c(C=NCCCn2ccnc2)c(=O)[nH]c1=O,0%,36%,-7%,0.32µM*,-4%,-3%
O=C(O)COc1ccc(Br)cc1C(c1c(C(=O)O)[nH]c2ccccc12)c1c(C(=O)O)[nH]c2ccccc12,?,?,89µM*,10%,-18%,?
NCC[C@H](NC(=O)[C@@H](N)CCCN=C(N)N[N+](=O)[O-])C(N)=O,.,.,.,.,.,16%[60.1 µM]
CCN1C(=O)NC(=O)/C(=C\c2ccc(N3CCOCC3)cc2OC)C1=O,.,.,.,-1%,.,.
c1ccc2c(c1)[nH]c1cnccc12,-5%,18%,-16%,34%,2%,3%
COc1ccc(C=C2C(=O)NC(=S)NC2=O)cc1,-4%,-3%,-4%,.,50µM*,-10%
CP(=O)(O)C1=CCNCC1,.,6%[58.9 µM],-4%[57.1 µM],11%[57.1 µM],.,7%[60.1 µM]
COc1ccc(CN2C(=O)NC(=O)/C(=C/c3cc(OC)c(OC)c(OC)c3)C2=O)cc1,-16%,21%,1%,-2%,45µM*,-7%
Nc1c([N+](=O)[O-])ccc(Oc2ccccc2)c1Cl,.,.,.,.,.,2%[60.1 µM]

# Screens as filed in PubChem.
